Measured values: PubChem BioAssay (NCI)
About 79,000 compounds went through this panel and 15% of them were active in at least one assay; those are over-represented in the sample as a whole. Rule as the data show it: active = growth inhibition above about 70%; inactive = the rest.

What was measured:
[1] = NCI Yeast Anticancer Drug Screen. Data for the rad52 strain (AID 147);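 also: 0% = growth of vehicle-treated control cultures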; conditions: S. cerevisiae rad52 mutant growth inhibition, stronger effect = higher value
Outline: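 Screen used a yeast mutant impaired in DNA repair. After compound exposure, growth was measured. Values reflect inhibition compared with vehicle-treated cells.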

[2] = NCI Yeast Anticancer Drug Screen. Data for the wt1 strain (AID 149);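 also: 0% = growth of vehicle-treated wt1 cultures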; conditions: S. cerevisiae wt1 strain (SPY 50644) growth inhibition, stronger effect = higher value
Outline: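 Each compound is tested on wt1 yeast and the loss of growth versus vehicle gives the inhibition value.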

[3] = NCI Yeast Anticancer Drug Screen. Data for the rad50EPP+ strain (AID 151);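 also: 0% = growth of vehicle-treated control cultures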; conditions: S. cerevisiae rad50 mutant strain, stronger effect = higher value
Outline: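 Exposing the rad50EPP+ strain to each compound, growth was compared with vehicle-only cultures to give inhibition.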

[4] = NCI Yeast Anticancer Drug Screen. Data for the mgt1 strain (AID 153); conditions: S. cerevisiae mgt1 mutant growth inhibition, stronger effect = higher value
Outline: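 Genetically defined yeast (mgt1) treated with compound; inhibition of growth expressed against vehicle-treated controls.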

[5] = NCI Yeast Anticancer Drug Screen. Data for the rad50 strain (AID 155);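 also: 0% = growth of vehicle-only cultures of the same strain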; conditions: S. cerevisiae rad50 strain growth inhibition, stronger effect = higher value
Outline: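 Vehicle-treated cultures provide the reference for the growth inhibition reported for compound-exposed, repair-deficient yeast.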

[6] = NCI Yeast Anticancer Drug Screen. Data for the mec2-1 strain (AID 157); conditions: S. cerevisiae mec2-1 strain, stronger effect = higher value
Outline: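 Readout is yeast growth inhibition, normalised to vehicle-treated controls, in the mec2-1 strain exposed to compound.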

[7] = NCI Yeast Anticancer Drug Screen. Data for the rad14 strain (AID 159);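 also: 0% = growth of vehicle-treated control cultures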; conditions: S. cerevisiae rad14 strain growth inhibition, stronger effect = higher value
Outline: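 Inhibition of growth is reported for a repair-deficient yeast mutant following compound treatment, calculated relative to cultures that received vehicle.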

[8] = NCI Yeast Anticancer Drug Screen. Data for the sgs1 mgt1 strain (AID 161);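 also: 0% = growth of cultures given vehicle only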; conditions: S. cerevisiae sgs1 mgt1 strain, stronger effect = higher value
Outline: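 Percent growth inhibition was derived by comparing compound-exposed mutant yeast with vehicle-exposed cultures. The strain carries alterations in DNA damage repair.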

[9] = NCI Yeast Anticancer Drug Screen. Data for the CLN2oe strain (AID 163);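 also: 0% = growth of vehicle-only control cultures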; conditions: S. cerevisiae CLN2oe strain, stronger effect = higher value
Outline: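 Values reflect how much compound exposure reduced yeast growth, referenced to vehicle-exposed cells. Assay organism is a strain with a defined genetic change affecting cell-cycle control.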

[10] = NCI Yeast Anticancer Drug Screen. Data for the cln2 rad14 strain (AID 165);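 also: 0% = growth equal to vehicle treated cultures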; conditions: S. cerevisiae cln2 rad14 strain, stronger effect = higher value
Outline: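 Relative to vehicle controls, growth inhibition of compound-treated cln2 rad14 yeast was recorded.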

[11] = NCI Yeast Anticancer Drug Screen. Data for the bub3 strain (AID 167); conditions: S. cerevisiae bub3 mutant strain, stronger effect = higher value
Outline: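 Mutant yeast screening strain plus compound; vehicle-treated cultures serve as the 0% inhibition reference.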

[12] = NCI Yeast Anticancer Drug Screen. Data for the wt2 strain (AID 169); conditions: S. cerevisiae wt2 strain growth inhibition, stronger effect = higher value
Outline: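 Values express reduction in yeast growth under compound treatment, referenced to vehicle-treated cells.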

[13] = NCI Yeast Anticancer Drug Screen. Data for the mlh1 strain (AID 171);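 also: 0% = growth of vehicle-treated control cultures of the same strain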; conditions: S. cerevisiae mlh1 strain growth inhibition, stronger effect = higher value
Outline: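 Steps: expose the defined-mutant yeast strain to compound; expose a parallel culture to vehicle; measure growth; express compound effect as inhibition relative to the vehicle culture.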

[14] = NCI Yeast Anticancer Drug Screen. Data for the sgs1 strain (AID 173);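 also: 0% = growth of vehicle-only control cultures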; conditions: S. cerevisiae sgs1 mutant, stronger effect = higher value
Outline: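 Treat defined-mutant yeast with compound; measure growth; calculate inhibition relative to vehicle-treated cells.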

[15] = NCI Yeast Anticancer Drug Screen. Data for the mlh1 rad18 strain (AID 175); conditions: S. cerevisiae mlh1 rad18 strain growth inhibition, stronger effect = higher value
Outline: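 Test agents were incubated with a yeast strain of defined genotype (DNA damage repair defect). Inhibition of growth was derived by comparison with vehicle-exposed cultures.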

[16] = NCI Yeast Anticancer Drug Screen. Data for the rad18 strain (AID 177); conditions: S. cerevisiae rad18 mutant growth inhibition, stronger effect = higher value
Outline: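 A genetically defined yeast mutant impaired in DNA damage repair was treated with test compounds, then its growth was measured against cultures receiving vehicle alone.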

[17] = at 5.0 µM (retest, dose inferred, filed as 0.5)
[18] = at 50.0 µM (retest, dose inferred, filed as 5.0)

Measured: growth inhibition

O=C(O)c1ccccc1C(=O)OC1CCc2ccccc2C1 (stereo not drawn)
inactive: [1]; at 1.2 µM -3% | [1]; at 3.7 µM -2% | [1]; at 11.0 µM 0% | [1]; at 33.0 µM 18% | [1]; at 100.0 µM 46% | [2]; at 1.2 µM -5% | [2]; at 3.7 µM -7% | [2]; at 11.0 µM -80% | [2]; at 33.0 µM -1% | [2]; at 100.0 µM 27% | [3]; at 1.2 µM 0% | [3]; at 3.7 µM -4% | [3]; at 11.0 µM -1% | [3]; at 33.0 µM -8% | [3]; at 100.0 µM -12% | [4]; at 1.2 µM -4% | [4]; at 3.7 µM -6% | [4]; at 11.0 µM -10% | [4]; at 33.0 µM -1% | [4]; at 100.0 µM 5% | [5]; at 1.2 µM -1% | [5]; at 3.7 µM 0% | [5]; [17] -12% | [5]; at 11.0 µM 1% | [5]; at 33.0 µM 14% | [5]; [18] 17% | [5]; at 50.0 µM 26.4% | [5]; at 100.0 µM 39% | [6]; at 1.2 µM -6% | [6]; at 3.7 µM -9% | [6]; [17] -20% | [6]; at 11.0 µM -11% | [6]; at 33.0 µM 13% | [6]; [18] 26% | [6]; at 50.0 µM 50.1% | [6]; at 100.0 µM 36% | [7]; at 1.2 µM -5% | [7]; at 3.7 µM -7% | [7]; at 11.0 µM -7% | [7]; at 33.0 µM 11% | [7]; at 100.0 µM 52% | [8]; [17] 1% | [8]; [18] 45% | [8]; at 50.0 µM 50.4% | [9]; at 1.2 µM -10% | [9]; at 3.7 µM -14% | [9]; at 11.0 µM -11% | [9]; at 33.0 µM 39% | [9]; at 100.0 µM 62% | [10]; [17] -74% | [10]; [18] -12% | [10]; at 50.0 µM 58% | [11]; at 1.2 µM -9% | [11]; at 3.7 µM -10% | [11]; [17] -1% | [11]; at 11.0 µM -9% | [11]; at 33.0 µM 17% | [11]; [18] 33% | [11]; at 50.0 µM 55.8% | [11]; at 100.0 µM 53% | [12]; at 1.2 µM -4% | [12]; at 3.7 µM -6% | [12]; at 11.0 µM -9% | [12]; at 33.0 µM -2% | [12]; at 100.0 µM 25% | [13]; at 1.2 µM -5% | [13]; at 3.7 µM -9% | [13]; at 11.0 µM -6% | [13]; at 33.0 µM 14% | [13]; at 100.0 µM 42% | [14]; at 1.2 µM -4% | [14]; at 3.7 µM -4% | [14]; at 11.0 µM -3% | [14]; at 33.0 µM 14% | [14]; at 100.0 µM 45% | [15]; [17] -4% | [15]; [18] 33% | [15]; at 50.0 µM 22.7% | [16]; at 1.2 µM -2% | [16]; at 3.7 µM -1% | [16]; at 11.0 µM -1% | [16]; at 33.0 µM 6% | [16]; at 100.0 µM 31%
